Results published in PubChem BioAssay (Tox21).
Several values for one entry are separate records, joined by “and”; a condition that tells them apart may be missing. Equal entries are not always repeated. Results filed as inconclusive are left out. Where a call stands in place of a potency, no number is given. The source holds several records for some structures; these can differ, active in one and inactive in another. Activity calls are given as the source filed them. Unless noted, calls follow the shape of the dose curve; as a rule, active = well fitted curve in the direction sought with a large enough effect in the repeat runs; inconclusive = weak or mixed curves; inactive = no such curve, though single readings can be large; an effect the other way counts as inactive or inconclusive.

Key:
[1] = qHTS assay to identify small molecule antagonists of the glucocorticoid receptor (GR) signaling pathway - cell viability counter screen (AID 720693); also: nearly all actives have a fitted effect of over 55% in size; also: potency is read from the fitted curve at half-maximal effect
[2] = qHTS assay for identifying genotoxic compounds that show differential cytotoxicity against isogenic chicken DT40 cell lines with known DNA damage response pathways - wild type cell line (AID 743012); also: nearly all actives have a fitted effect of over 60% in size; also: potency is read from the fitted curve at half-maximal effect
Procedure, shortened: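 First, wild type DT40 cells were plated at 300 per well and equilibrated about 0.5 h at 37 C/5% CO2. Next, compounds in DMSO were added and exposure lasted 40 h. Finally, CellTiter-Glo was added for 30 min at room temperature and luminescence recorded.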

[3] = qHTS assay for identifying genotoxic compounds that show differential cytotoxicity against isogenic chicken DT40 cell lines with known DNA damage response pathways - Rev3 mutant cell line (AID 743014); also: nearly all actives have a fitted effect of over 55% in size; also: potency is read from the fitted curve at half-maximal effect
[4] = qHTS assay for identifying genotoxic compounds that show differential cytotoxicity against isogenic chicken DT40 cell lines with known DNA damage response pathways - Rad54/Ku70 mutant cell line (AID 743015); also: nearly all actives have a fitted effect of over 60% in size; also: potency is read from the fitted curve at half-maximal effect
[5] = qHTS assay to identify small molecule antagonists of the androgen receptor (AR) signaling pathway - cell viability counter screen (AID 743033; also: nearly all actives have a fitted effect of over 45% in size; also: potency is read from the fitted curve at half-maximal effect)
[6] = qHTS assay to identify small molecule antagonists of the androgen receptor (AR) signaling pathway using the MDA cell line - cell viability counter screen (AID 743041; also: nearly all actives have a fitted effect of over 45% in size; also: potency is read from the fitted curve at half-maximal effect)
Procedure, shortened: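 R1881-driven MDA-kb2 AR-luc cells, 3,000/well, were dosed with library compounds for 16 h; cell health came from CellTiter-Fluor fluorescence in the reporter wells.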

[7] = qHTS assay to identify small molecule antagonists of the thyroid receptor (TR) signaling pathway - cell viability counter screen (AID 743064); also: nearly all actives have a fitted effect of over 50% in size; also: potency is read from the fitted curve at half-maximal effect
Procedure, shortened: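 In-well cytotoxicity read by CellTiter-Fluor (30 min, 37 C) following 23.5 h exposure of GH3 cells bearing a TRE-luciferase sensor. Compounds were added alongside 1 nM (final) T3 to drive TR transactivation.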

[8] = qHTS assay to identify small molecule antagonists of the thyroid receptor (TR) signaling pathway (AID 743065); also: nearly all actives have a fitted effect of over 55% in size; also: potency is read from the fitted curve at half-maximal effect
Procedure, shortened: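 Antagonism measured as loss of luciferase signal in GH3 cells stably carrying a TRE-luciferase reporter, co-treated with compound and T3 (1 nM final) for 23.5 h at 37 C. Viability was read in the same well by CellTiter-Fluor.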

[9] = tested on: thyroid hormone receptor (rat, GH3 cells); test: qHTS assay to identify small molecule agonists of the thyroid receptor (TR) signaling pathway (AID 743066; calls by dose curve)
[10] = target: Estrogen receptor (Homo sapiens) (UniProt P03372); test: qHTS assay to identify small molecule antagonists of the estrogen receptor alpha (ER-alpha) signaling pathway (AID 743069; active = well fitted curve in the direction sought with a large enough effect in the signal ratio in the repeat runs, not every such curve was filed as active; the % refers to the signal ratio; also: potency is read from the fitted curve at half-maximal effect)
Procedure, shortened: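 Compound effects are measured against 17beta-estradiol stimulation in HEK293 cells with a UAS-controlled beta-lactamase reporter for ER-alpha. Exposure lasts 18 hr at 37C; LiveBLAzer B/G FRET substrate follows for 2 hr at room temperature.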

[11] = qHTS assay to identify small molecule antagonists of the estrogen receptor alpha (ER-alpha) signaling pathway - cell viability counter screen (AID 743074; calls by dose curve;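 also: HEK293 cells carrying ER-alpha-UAS-bla reporter stimulated with 17beta-estradiol; nearly all actives have a fitted effect of over 45% in size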)
[12] = target: Estrogen receptor (Homo sapiens) (UniProt P03372); test: qHTS assay to identify small molecule agonists of the estrogen receptor alpha (ER-alpha) signaling pathway (AID 743075; calls by dose curve)
[13] = target: Estrogen receptor (Homo sapiens) (UniProt P03372); test: qHTS assay to identify small molecule agonists of the estrogen receptor alpha (ER-alpha) signaling pathway using the BG1 cell line (AID 743079); also: nearly all actives have a fitted effect of over 20% in size
[14] = qHTS assay to identify small molecule antagonists of the estrogen receptor alpha (ER-alpha) signaling pathway using the BG1 cell line (AID 743080; calls by dose curve;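 also: BG1 cells stimulated with 17beta-estradiol alongside compound; nearly all actives have a fitted effect of over 25% in size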; also: potency is read from the fitted curve at half-maximal effect)
Procedure, shortened: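 BG1Luc4E2, endogenous ER-alpha, 4xERE-luc; 5 d charcoal-stripped FBS, phenol red free; 24 h plating; cpd + 17beta-estradiol 21.5 h, 37 C/5% CO2; CellTiter-Fluor viability 30 min, then ONE-Glo luciferase 30 min RT.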

[15] = qHTS assay to identify small molecule antagonists of the estrogen receptor alpha (ER-alpha) signaling pathway using the BG1 cell line - cell viability counter screen (AID 743081);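 also: compound given together with 17beta-estradiol as the ER stimulus; series mostly up to about 70 µM; nearly all actives have a fitted effect of over 45% in size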
[16] = target: Aromatase (Homo sapiens) (UniProt P11511); test: qHTS assay to identify aromatase inhibitors (AID 743083); also: nearly all actives have a fitted effect of over 55% in size; also: potency is read from the fitted curve at half-maximal effect
[17] = target: Androgen receptor (Homo sapiens) (UniProt P10275); test: qHTS assay to identify small molecule antagonists of the androgen receptor (AR) signaling pathway (AID 743035; active = well fitted inhibition curve with a large enough effect in the signal ratio in the repeat runs, not every such curve was filed as active; the % refers to the signal ratio; also: potency is read from the fitted curve at half-maximal effect)
Procedure, shortened: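 Beta-lactamase FRET read (2 h RT incubation with LiveBLAzer B/G) following 16 h of compound plus R1881 treatment of AR-UAS-bla HEK293 cells, which had been pre-incubated 4 h at 37C.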

[18] = target: Androgen receptor (Homo sapiens) (UniProt P10275); test: qHTS assay to identify small molecule agonists of the androgen receptor (AR) signaling pathway (AID 743036; active = well fitted activation curve with a large enough effect in the signal ratio in the repeat runs, with a control signal flat, not every such curve was filed as active; the % refers to the signal ratio)
Procedure, shortened: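 Activation was read as beta-lactamase FRET signal from LiveBLAzer B/G substrate, added for 2 h at room temperature. Before that, GeneBLAzer AR-UAS-bla GripTite (HEK293) cells had 16 h compound exposure at 37C.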

[19] = target: Androgen receptor (Homo sapiens) (UniProt P10275); test: qHTS assay to identify small molecule agonists of the androgen receptor (AR) signaling pathway using the MDA cell line (AID 743040; also: nearly all actives have a fitted effect of over 20% in size)
Procedure, shortened: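 After a 5 h incubation at 37C and 0% CO2, MDA-kb2 reporter cells were dosed with compounds in DMSO and kept 16 h under the same conditions. Luciferase activity was then read as luminescence with ONE-Glo.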

[20] = target: Androgen receptor (Homo sapiens) (UniProt P10275); test: qHTS assay to identify small molecule antagonists of the androgen receptor (AR) signaling pathway using the MDA cell line (AID 743042; also: nearly all actives have a fitted effect of over 55% in size; also: potency is read from the fitted curve at half-maximal effect)
Procedure, shortened: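 Antagonist mode: compounds plus R1881 agonist added to MDA-kb2 AR-luc cells, incubated 16 h at 37C. Luciferase reporter luminescence quantified, with multiplexed CellTiter-Fluor readout for cell viability.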

Chain of Estrogen receptor (Homo sapiens) (P03372 whole entry, looked up): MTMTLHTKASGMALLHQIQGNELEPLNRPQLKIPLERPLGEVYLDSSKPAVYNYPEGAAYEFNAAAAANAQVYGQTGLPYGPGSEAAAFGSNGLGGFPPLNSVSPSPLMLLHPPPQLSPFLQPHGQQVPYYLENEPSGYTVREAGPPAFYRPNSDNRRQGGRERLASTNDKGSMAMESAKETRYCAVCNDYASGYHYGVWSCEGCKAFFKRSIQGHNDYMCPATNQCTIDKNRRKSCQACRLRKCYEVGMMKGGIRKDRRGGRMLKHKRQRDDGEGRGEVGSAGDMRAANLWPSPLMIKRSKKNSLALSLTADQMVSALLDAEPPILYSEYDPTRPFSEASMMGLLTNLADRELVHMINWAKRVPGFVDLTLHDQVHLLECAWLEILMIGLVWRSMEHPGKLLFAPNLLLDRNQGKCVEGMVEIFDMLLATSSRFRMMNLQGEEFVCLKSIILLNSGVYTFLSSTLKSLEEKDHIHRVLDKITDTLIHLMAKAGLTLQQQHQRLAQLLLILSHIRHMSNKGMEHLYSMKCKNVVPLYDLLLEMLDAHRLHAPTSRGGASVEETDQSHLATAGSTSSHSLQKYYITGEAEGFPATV
Chain of Androgen receptor (Homo sapiens) (P10275 whole entry, looked up): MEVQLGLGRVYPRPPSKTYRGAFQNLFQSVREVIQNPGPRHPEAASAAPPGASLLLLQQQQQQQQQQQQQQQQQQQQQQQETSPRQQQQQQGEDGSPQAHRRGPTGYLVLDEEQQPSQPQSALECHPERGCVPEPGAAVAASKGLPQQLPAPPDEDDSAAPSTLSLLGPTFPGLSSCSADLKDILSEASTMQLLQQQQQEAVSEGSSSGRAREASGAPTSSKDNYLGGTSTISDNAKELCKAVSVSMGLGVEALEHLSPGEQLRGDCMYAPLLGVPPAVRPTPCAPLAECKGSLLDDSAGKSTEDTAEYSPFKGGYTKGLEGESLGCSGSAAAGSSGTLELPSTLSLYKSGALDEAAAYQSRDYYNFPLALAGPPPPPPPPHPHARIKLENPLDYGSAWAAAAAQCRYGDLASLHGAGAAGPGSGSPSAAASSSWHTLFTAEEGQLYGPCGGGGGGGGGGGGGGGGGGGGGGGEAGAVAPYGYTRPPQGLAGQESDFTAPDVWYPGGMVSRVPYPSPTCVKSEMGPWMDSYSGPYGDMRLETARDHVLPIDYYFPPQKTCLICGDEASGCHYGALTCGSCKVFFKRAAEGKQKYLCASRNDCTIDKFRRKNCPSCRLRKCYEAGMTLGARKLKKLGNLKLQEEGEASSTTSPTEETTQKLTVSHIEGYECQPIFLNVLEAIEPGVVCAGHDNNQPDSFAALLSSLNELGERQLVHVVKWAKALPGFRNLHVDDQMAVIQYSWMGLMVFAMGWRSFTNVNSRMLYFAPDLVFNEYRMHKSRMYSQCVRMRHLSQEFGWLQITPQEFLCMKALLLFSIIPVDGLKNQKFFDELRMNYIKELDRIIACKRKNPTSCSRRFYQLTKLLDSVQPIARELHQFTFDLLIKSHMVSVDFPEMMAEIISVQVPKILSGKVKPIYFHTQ
Chain of Aromatase (Homo sapiens) (P11511 whole entry, looked up): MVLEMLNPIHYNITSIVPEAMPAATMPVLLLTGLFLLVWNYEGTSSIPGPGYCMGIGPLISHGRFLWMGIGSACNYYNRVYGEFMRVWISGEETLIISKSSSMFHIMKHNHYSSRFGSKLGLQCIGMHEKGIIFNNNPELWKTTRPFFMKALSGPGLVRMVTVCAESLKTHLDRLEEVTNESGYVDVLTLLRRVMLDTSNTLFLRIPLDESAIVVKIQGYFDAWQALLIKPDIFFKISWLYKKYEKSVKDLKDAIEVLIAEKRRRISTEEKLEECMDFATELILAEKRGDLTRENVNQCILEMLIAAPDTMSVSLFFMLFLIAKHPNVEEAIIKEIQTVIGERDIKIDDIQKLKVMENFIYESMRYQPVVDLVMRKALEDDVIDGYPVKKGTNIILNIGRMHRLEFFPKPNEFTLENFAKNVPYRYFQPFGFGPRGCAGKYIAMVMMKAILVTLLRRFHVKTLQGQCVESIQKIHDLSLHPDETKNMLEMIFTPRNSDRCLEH

Row | SMILES | Potency [1] | Potency [2] | Potency [3] | Potency [4] | Potency [5] | Potency [6] | Potency [7] | Potency [8] | Potency [9] | Potency [10] | Potency [11] | Potency [12] | Potency [13] | Potency [14] | Potency [15] | Potency [16] | Potency [17] | outcome [18] | Potency [19] | Potency [20]
1 | OC(CCl)CCl | inactive | inactive | inactive | inactive | inactive | inactive | inactive | inactive | inactive | inactive | inactive | inactive | inactive | inactive | inactive | inactive | – | – | – | –
2 | CCOCCOCCO | inactive | inactive | inactive | inactive | inactive | inactive | inactive | inactive | inactive | – | inactive | – | – | – | inactive | inactive | inactive | inactive | inactive | inactive
3 | Cc1ccc(C)c(O)c1C | inactive | inactive | inactive | inactive | inactive | inactive | inactive | inactive | inactive | inactive | inactive | inactive | inactive | inactive | inactive | inactive | inactive | inactive | inactive | inactive
4 | O=C(Nc1ccc(Cl)cc1)Nc1ccc(Cl)c(Cl)c1 | 4.77 µM (active) and 7.73 µM (active) and 6.92 µM (active) | 3.35 µM (active) and 6.08 µM (active) and 2.73 µM (active) | 2.66 µM (active) and 4.31 µM (active) and 2.17 µM (active) | 2.66 µM (active) and 5.42 µM (active) and 2.17 µM (active) | 3.38 µM (active) and 1.94 µM (active) and 3.89 µM (active) | 24.3 µM (active) | 4.22 µM (active) and 3.44 µM (active) | 2.66 µM (active) and 2.72 µM (active) and 2.73 µM (active) | inactive | 3.47 µM [cytotoxic] (active) | – | inactive | – | 13.3 µM (active) and 24.2 µM (active) | inactive | 9.64 µM (active) and 13.7 µM (active) | 6.01 µM (active) and 4.36 µM (active) | – | inactive | 43.1 µM (active) and 13.7 µM (active)
5 | CC(C)OC=O | inactive | inactive | 72.9 µM (active) and inactive | inactive | inactive | inactive | inactive | inactive | inactive | inactive | inactive | inactive | inactive | inactive | inactive | inactive | – | – | – | –
6 | CC(C)OB(OC(C)C)OC(C)C | inactive | inactive | inactive | inactive | inactive | inactive | inactive | inactive | inactive | inactive | inactive | inactive | inactive | inactive | inactive | inactive | – | – | – | –
7 | Cc1c(C(N)=O)cc([N+](=O)[O-])cc1[N+](=O)[O-] | inactive | inactive | inactive | inactive | inactive | inactive | inactive | inactive | inactive | inactive | inactive | inactive | inactive | inactive | inactive | inactive | – | – | – | –
8 | CCCCOCCOCCOCCO | inactive | inactive | inactive | inactive | inactive | inactive | inactive | inactive | inactive | inactive | inactive | inactive | inactive | inactive | inactive | inactive | – | – | – | –
9 | CC(C(=O)O)c1cccc(C(=O)c2ccccc2)c1 (configuration not stated) | inactive | inactive | inactive | inactive | inactive | inactive | inactive | inactive | inactive | inactive | inactive | inactive | inactive | inactive | inactive | inactive | – | – | – | –
10 | O=C(c1ccccc1)c1ccccc1O | inactive | inactive | inactive | inactive | inactive | inactive | inactive | inactive | inactive | – | inactive | – | – | – | inactive | inactive and 27.3 µM (active) | inactive | inactive | inactive | inactive
11 | c1ccc2cc(Nc3ccc(Nc4ccc5ccccc5c4)cc3)ccc2c1 | inactive | inactive | inactive | inactive | inactive | inactive | inactive | inactive | inactive | – | inactive | – | – | – | inactive | inactive | inactive | – | inactive | inactive
12 | CC(C)=CCCC(C)CCO (configuration not stated) | inactive | 61.1 µM (active) | inactive and 30.6 µM (active) | inactive and 27.3 µM (active) | inactive | inactive | inactive | inactive | inactive | inactive | inactive | inactive | inactive | inactive | inactive | inactive | – | – | – | –
13 | CC(=O)CC/C=C(\C)CCC=C(C)C | inactive | inactive | inactive | inactive | inactive | inactive | inactive | inactive | inactive | inactive | inactive | inactive | inactive | inactive | inactive | inactive | – | – | – | –
14 | Cc1cccc(C(=O)O)c1 | inactive | inactive | inactive | inactive | inactive | inactive | inactive | inactive | inactive | inactive | inactive | inactive | inactive | inactive | inactive | inactive | inactive | inactive | inactive | inactive
